The list is not random: actives were taken first. Their share in the collection is about 17%.
HepG2 tox: HepG2 cytotoxicity, counter-screen for TGF-b inhibitors; Potency, µM (titrated, usually from 46.1 µM), inactives show at the top dose activity change, negative = cytotoxicity, most hits filed as cytotoxic; actives 0.76% (n = 410,000); HepG2 CAGA-GFP viability, ATP luminescence, 18 h
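HepG2 CAGA-GFP cells (1000/well, DMEM with 1% FBS) received compound, then TGF-beta at 500 pg/mL final, and were incubated 18 hours at 37 degrees C. Viability was read by CellTiter-Glo luminescence. Media-only wells were set as complete cell-killing and DMSO as no toxicity.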
HT1080-NT tox: kills 2HG-producing HT-1080-NT fibrosarcoma cells; HT-1080-NT fibrosarcoma viability, CellTiter-Glo ATP luminescence, 48 h; Potency, µM (highest dose often 46.1 µM), without a hit: at the top dose activity, negative = less viability, usual class: cytotoxic; actives 1.6% (n = 360,000); AID 686970;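 further: NT is the 2HG producing partner of a matched IDH1 knockdown line; 0% = DMSO-treated cells and -100% = media-only wells without cells; nearly all actives have a fitted effect of over 55% in size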
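Compounds were tested in concentration-response format on HT-1080-NT cells for 48 hours at 37 degrees C. Cell viability came from CellTiter-Glo luminescence; curves were classified by r2, response magnitude and activity.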
HT1080 IDH1KD tx: kills HT-1080 cells with IDH1 knockdown; HT-1080 IDH1 knockdown viability, ATP luminescence, 48 h; Potency, µM (highest dose often 46.1 µM), inactives show top-dose activity, negative = toxicity, usual class: cytotoxic; actives 2% (n = 360,000);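 further: 0% = DMSO wells and -100% = cell-free medium wells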
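Viability of IDH1-knockdown HT-1080 fibrosarcoma cells was assessed by CellTiter-Glo after 48 h at 37 °C with titrated compound; concentration-effect curves were classified by fit quality and response size.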
DT40 TDP1 no CPT: qHTS for Inhibitors of human tyrosyl-DNA phosphodiesterase 1 (TDP1): qHTS in cells in absence of CPT | actives 15% (n = 420,000) | Potency, µM (series often up to 46.2 µM), inactives show top-dose activity change, negative = growth inhibition, most hits filed as inhibitors | DT40 Tdp1-/- hTDP1 cells, no CPT, ATP luminescence, 48 h; further: on the % scale 0 is the no-effect control and ±100 the full control effect; nearly all actives have a fitted effect of over 55% in size
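A cellular qHTS used chicken DT40 cells lacking endogenous Tdp1 but carrying stably transfected human TDP1. Compounds were applied without camptothecin, and cell growth kinetics were judged by ATP-dependent luminescence after ≥48 hr.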
TGFb SMAD3 inh: inhibitors of TGF-b signaling; Potency, µM (highest dose often 46.1 µM), for the others: at the top dose activity, negative = inhibition, hits mostly inhibitors; actives 1.2% (n = 410,000); AID 588855; HepG2 CAGA-GFP TGF-b/SMAD3 reporter, GFP fluorescence, 18 h; TGF-beta stimulated, 500 pg/mL final; further: on the % scale 0 is the no-effect control and ±100 the full control effect; nearly all actives have a fitted effect of over 65% in size
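Cell-based qHTS in HEPG2 carrying a CAGA-GFP Smad reporter; compounds added before 500 pg/mL final TGF-beta, 18 h incubation at 37 degrees C, GFP fluorescence quantified per cell by imaging cytometry.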
DT40 TDP1 CPT: DT40-hTDP1 cell growth loss with CPT; Potency, µM (series often up to 46.2 µM), for the others: top-dose activity change, negative = growth inhibition, hits mostly inhibitors; AID 686979; actives 12% (n = 420,000); chicken DT40 Tdp1-/-;hTDP1 cells + 20 nM CPT, ATP luminescence, 48 h; further: on the % scale 0 is the no-effect control and ±100 the full control effect; nearly all actives have a fitted effect of over 55% in size
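Chicken DT40 Tdp1-/- cells complemented with human TDP1, 400 cells/well, exposed to compounds plus 20 nM camptothecin for at least 48 h at 37 C; viability read as ATP content by CellTiter-Glo luminescence.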
Active calls of the source: *. The call rests on the fitted dose curve; in most records, active means well fitted curve in the direction sought with a large enough effect; inconclusive means small, poorly fitted or top-dose-only effect, or another doubt; inactive means no such curve, though single readings can be large; an effect the other way counts as inactive or inconclusive. Potency means the concentration at half of the fitted maximal effect.

`COc1cccc(C(=O)/C=C/c2ccc(OCC#N)c(OC)c2)c1` gave HepG2 tox -42%, HT1080-NT tox inconclusive, HT1080 IDH1KD tx inconclusive, DT40 TDP1 no CPT 13µM*, TGFb SMAD3 inh inconclusive and DT40 TDP1 CPT 21µM*.
Cc1cc(C(=O)CSc2nc(N)cc(=O)[nH]2)c(C)n1-c1ccc(OC(F)F)cc1 was read as HepG2 tox -10%, HT1080-NT tox 0%, HT1080 IDH1KD tx inconclusive, DT40 TDP1 no CPT 1.8µM*, TGFb SMAD3 inh -18% and DT40 TDP1 CPT 2.6µM*.
Cc1ccc2nc(Nc3cccc(C(F)(F)F)c3)c3nnnn3c2c1 was read as HepG2 tox -3%, DT40 TDP1 no CPT inconclusive, TGFb SMAD3 inh -2% and DT40 TDP1 CPT inconclusive.
For CC1(C(=O)NCc2ccccc2)CN(S(C)(=O)=O)CC(=O)N1Cc1cccs1 (stereo not drawn) the results were HT1080-NT tox 15%, HT1080 IDH1KD tx -2%, DT40 TDP1 no CPT 4% and DT40 TDP1 CPT -12%.
`CCOc1ccccc1C(=O)Nc1ccc(S(=O)(=O)Nc2onc(C)c2C)cc1` gave HepG2 tox 0%, DT40 TDP1 no CPT 7%, TGFb SMAD3 inh 24% and DT40 TDP1 CPT -1%.
Screening Cc1ccc(C(=O)NC(=S)NNC(=O)COc2ccc([N+](=O)[O-])cc2)cc1 returned HepG2 tox -2%, HT1080-NT tox -17%, HT1080 IDH1KD tx -17%, DT40 TDP1 no CPT 15µM*, TGFb SMAD3 inh 1% and DT40 TDP1 CPT inconclusive.
Screening CC(=O)Nc1ccc(CCCCc2ccc(NC(C)=O)cc2)cc1 returned HepG2 tox 13%, HT1080-NT tox 0%, HT1080 IDH1KD tx -16%, DT40 TDP1 no CPT -24%, TGFb SMAD3 inh 10% and DT40 TDP1 CPT -12%.
`O=C1/C(=C/c2cccnc2)SC(=S)N1NS(=O)(=O)c1ccccc1` gave HepG2 tox -37%, HT1080-NT tox -11%, HT1080 IDH1KD tx 1%, DT40 TDP1 no CPT -9%, TGFb SMAD3 inh 3% and DT40 TDP1 CPT 0%.
For O=C(/C(C=Nc1ccc(F)cc1)=C(/O)c1ccco1)C(F)(F)F the results were HepG2 tox -28%, HT1080-NT tox 1%, HT1080 IDH1KD tx -12%, DT40 TDP1 no CPT -19%, TGFb SMAD3 inh -18% and DT40 TDP1 CPT -5%.
For O=C(Nc1cccc2c1CCCC2)c1ccc(Cl)c([N+](=O)[O-])c1 the results were HepG2 tox -9%, HT1080-NT tox -13%, HT1080 IDH1KD tx -6%, DT40 TDP1 no CPT 16µM*, TGFb SMAD3 inh 0% and DT40 TDP1 CPT inconclusive.
COc1cc(OC)c(OC)cc1CN(C)CC1CCCN(CCc2ccccc2F)C1 (stereo not drawn) was read as HepG2 tox -21%, HT1080-NT tox -26%, HT1080 IDH1KD tx inconclusive, DT40 TDP1 no CPT inconclusive, TGFb SMAD3 inh -1% and DT40 TDP1 CPT 15µM*.
`Cn1c2c(c(=O)[nH]c1=O)C(c1cccc(O)c1)C1=C(N2)c2ccccc2C1=O` (stereo not drawn) gave HepG2 tox -23%, HT1080-NT tox -21%, HT1080 IDH1KD tx inconclusive, DT40 TDP1 no CPT 8.2µM*, TGFb SMAD3 inh 8% and DT40 TDP1 CPT 7.3µM*.
For Cc1noc(C)c1C(=O)N1CCC2(CCCN(c3ccncc3)C2)CC1 the results were DT40 TDP1 no CPT -4% and DT40 TDP1 CPT 25%.
CCOc1ccc(C2=CC(c3cccc(Br)c3)n3c(nc4ccccc43)N2)cc1Cl (stereo not drawn) was read as HepG2 tox -53%, DT40 TDP1 no CPT 13µM*, TGFb SMAD3 inh -2% and DT40 TDP1 CPT inconclusive.
CSc1ncc(Cl)c(C(=O)Nc2cccc(C)c2)n1 was read as HepG2 tox 2%, HT1080-NT tox -8%, HT1080 IDH1KD tx -8%, DT40 TDP1 no CPT -26%, TGFb SMAD3 inh inconclusive and DT40 TDP1 CPT -28%.
For CC(C)C[C@H]1CN([C@@H](Cc2ccccc2)CN2CCC[C@@H]2CN2C(=O)C(=O)NC[C@@H]2Cc2ccc(O)cc2)C(=O)C(=O)N1CC1CCCCC1 the results were HepG2 tox -9%, HT1080-NT tox 4%, HT1080 IDH1KD tx 9%, DT40 TDP1 no CPT inconclusive, TGFb SMAD3 inh -20% and DT40 TDP1 CPT -23%.
For Cc1ccc(S(=O)(=O)NCCC(=O)Nc2ccc(Cl)c(Cl)c2)cc1 the results were HepG2 tox -7%, HT1080-NT tox -22%, HT1080 IDH1KD tx inconclusive, DT40 TDP1 no CPT 16µM*, TGFb SMAD3 inh -18% and DT40 TDP1 CPT inconclusive.
`Cc1ccc(N=N/C(=C\O)C(=O)c2ccncc2)cc1` gave HepG2 tox -40%, HT1080-NT tox 26µM*, HT1080 IDH1KD tx 16µM*, DT40 TDP1 no CPT inconclusive, TGFb SMAD3 inh 10% and DT40 TDP1 CPT inconclusive.
Screening CC(NC(=O)c1cccnc1)C(c1cccs1)N1CCN(c2ccccc2F)CC1 (stereo not drawn) returned HepG2 tox 10%, HT1080-NT tox -22%, HT1080 IDH1KD tx -3%, DT40 TDP1 no CPT inconclusive, TGFb SMAD3 inh -5% and DT40 TDP1 CPT 23µM*.
`Cc1cnc(C(=O)OCC(=O)Nc2ccc(C)c(S(=O)(=O)N3CCOCC3)c2)cn1` gave HepG2 tox 15%, HT1080-NT tox -2%, HT1080 IDH1KD tx 3%, DT40 TDP1 no CPT -4%, TGFb SMAD3 inh inconclusive and DT40 TDP1 CPT -2%.
`COc1ccc(-c2c(C)[nH]n3c(=O)c(Cc4ccccc4)c(C)nc23)cc1OC` gave HepG2 tox -12%, HT1080-NT tox -11%, HT1080 IDH1KD tx inconclusive, DT40 TDP1 no CPT 18µM*, TGFb SMAD3 inh -6% and DT40 TDP1 CPT inconclusive.

Source: PubChem
